# Experimental data taken from publication PMC4336329 (PLoS ONE, 2015).
# Hit rate of the full screen: of about 310,000 compounds, about 14,000 (4.5%) showed an effect of 50% or more. Effects have a minus sign here. Many of the other results were omitted from the sample, so strong results are more common in it than they were.
# Target: human ether-à-go-go-related gene (hERG) potassium channel (human, UniProt Q12809)
# Experiment: primary screen, population patch clamp on CHO cells stably expressing hERG; higher = less effect of the substance
# 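Also: peak tail current of the secondary pulse compared with the same well before compound.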
# human ether-à-go-go-related gene (hERG) potassium channel, sequence (Q12809 whole entry, looked up): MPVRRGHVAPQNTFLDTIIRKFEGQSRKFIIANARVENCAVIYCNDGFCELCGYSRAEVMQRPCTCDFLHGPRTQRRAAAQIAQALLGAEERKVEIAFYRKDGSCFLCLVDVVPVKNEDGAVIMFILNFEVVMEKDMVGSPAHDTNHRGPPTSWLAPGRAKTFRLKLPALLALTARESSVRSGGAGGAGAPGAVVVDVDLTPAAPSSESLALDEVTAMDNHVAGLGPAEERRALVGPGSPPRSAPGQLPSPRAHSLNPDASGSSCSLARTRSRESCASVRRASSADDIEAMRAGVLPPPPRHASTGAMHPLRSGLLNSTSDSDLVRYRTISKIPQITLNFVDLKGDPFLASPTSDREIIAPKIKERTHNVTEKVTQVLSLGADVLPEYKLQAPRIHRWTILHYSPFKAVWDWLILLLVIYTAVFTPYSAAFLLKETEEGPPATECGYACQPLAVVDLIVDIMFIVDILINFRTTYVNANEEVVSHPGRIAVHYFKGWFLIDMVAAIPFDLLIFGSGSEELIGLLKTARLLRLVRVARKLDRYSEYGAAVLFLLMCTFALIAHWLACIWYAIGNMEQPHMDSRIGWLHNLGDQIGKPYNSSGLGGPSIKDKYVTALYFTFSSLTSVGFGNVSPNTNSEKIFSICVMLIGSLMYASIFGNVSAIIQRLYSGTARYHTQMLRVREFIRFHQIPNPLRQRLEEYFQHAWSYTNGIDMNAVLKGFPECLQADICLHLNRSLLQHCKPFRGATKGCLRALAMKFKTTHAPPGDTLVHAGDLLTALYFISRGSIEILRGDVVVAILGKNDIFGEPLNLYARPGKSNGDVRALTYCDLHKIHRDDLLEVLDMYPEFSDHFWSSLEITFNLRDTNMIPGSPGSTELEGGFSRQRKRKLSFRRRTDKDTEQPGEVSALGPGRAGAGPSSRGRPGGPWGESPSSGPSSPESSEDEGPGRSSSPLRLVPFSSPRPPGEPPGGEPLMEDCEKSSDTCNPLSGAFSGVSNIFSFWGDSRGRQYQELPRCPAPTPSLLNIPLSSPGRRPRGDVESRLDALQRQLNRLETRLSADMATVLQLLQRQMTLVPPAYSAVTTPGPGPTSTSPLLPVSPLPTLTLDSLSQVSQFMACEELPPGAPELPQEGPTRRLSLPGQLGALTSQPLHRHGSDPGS
row,SMILES,"hERG current change (%, negative = inhibition) at 10uM [%]"
1,Cc1ccc(-n2c(C)c(C)c3c(NCCN(C)C)ncnc32)cc1,-36.3
2,Cc1nn2cc(-c3ccc(Cl)cc3)cnc2c1Br,10.3
3,COc1ccc(C(=O)O/N=C(\N)Cc2ccc([N+](=O)[O-])cc2)c(OC)c1,-57.1
4,CCn1c(SCC(=O)c2cccs2)nnc1-c1ccco1,-2.68
5,Cc1ccc(N(Cc2ccccc2)C(=O)c2cc(S(=O)(=O)N3CCOCC3)ccc2C)cc1,-27.4
6,Cn1cnc(S(=O)(=O)N2CCN(C(c3ccc(F)cc3)c3ccc(F)cc3)CC2)c1,-7.05
7,CN1C(=O)c2ccc(C(=O)Nc3ccccc3O)cc2C1=O,4.6
8,CCC(=O)N1CCN(c2ccccc2NC(=O)Cc2ccc(Cl)cc2)CC1,-68.6
9,O=C(NC1CCCCC1)N1CCc2[nH]c3ccccc3c2C1,3.15
10,CCC(C)OC(=O)C[N+](C)(C)CCOC1CC2CCC1(C)C2(C)C.[Cl-] (stereo not drawn),-17.3
11,N#Cc1ccsc1NC(=O)CN1CCN(S(=O)(=O)c2ccccc2C(F)(F)F)CC1,-56.9
12,O=C(NCc1ccc(F)cc1)C1Cc2ccccc2CN1C(=O)c1ccco1 (stereo not drawn),-42.1
13,CCOc1ccc(C(=O)Nc2ccccc2C(=O)O)cc1,8.2
14,CC(C)CC1(C)N=C(c2ccccc2)C(=S)N1 (stereo not drawn),8.32
15,O=C(NCCc1ccc(F)cc1)Nc1ccc([N+](=O)[O-])cc1,-12
16,CCOc1ccc(C(=O)C(C)OC(=O)CN2C(=O)NC(C)(C)C2=O)cc1 (stereo not drawn),-7.23
17,O=c1ccc(-c2ccc(S(=O)(=O)NCC3CCN(Cc4cccc(F)c4)CC3)s2)n[nH]1,-8.55
18,O=C(NCCc1ccccc1)c1cccc(S(=O)(=O)N2CCCCC2)c1,5.18
19,COC(=O)c1cccc([N+](=O)[O-])c1CN1CCCC(C(N)=O)C1 (stereo not drawn),18.4
20,CCC1(c2ccc(C)cc2)NC(=O)N(CC(=O)Nc2cccc(S(=O)(=O)N3CCCC3)c2)C1=O (stereo not drawn),0.0785
21,Fc1ccc2c(c1)C1C=CCC1C(c1cc3c(cc1Br)OCO3)N2 (stereo not drawn),4.83
22,O=C(c1ccc(OC2CCN(Cc3ccc(F)cc3)CC2)cc1)N1CCCC1,-24
23,Cc1ccccc1C(=O)NC(=S)NCc1cccnc1,31.9

row,SMILES,"hERG current change (%, negative = inhibition) at 10uM [%]"
1,CC1CN(C(=O)N2CCCCC2)CCN1C(=O)N1CCCCC1 (stereo not drawn),16.9
2,COc1ccc(-n2nnnc2SCC(=O)Nc2nc3c(s2)CCCC3)cc1,9.26
3,O=C(COc1ccc(Br)cc1)NCCCn1ccnc1,-20.1
4,O=C(NCC(=O)N1CCOCC1)c1ccc(Br)o1,17.4
5,CC1CC(C)CN(CCCNC(=O)c2nn(C)c3c2CS(=O)(=O)c2ccccc2-3)C1 (stereo not drawn),-64.2
6,CCc1ccc(N(CC(=O)NC(C)C)C(=O)CCC(=O)Nc2nccs2)cc1,13.4
7,Cc1ccc(C)n1NC(=O)c1ccco1,14.8
8,CC(C)c1nnc(NC(=O)C2CCCN2C(=O)Nc2cccc(Cl)c2)s1 (stereo not drawn),-18
9,O=C(CC1Nc2ccccc2NC1=O)c1ccccc1 (stereo not drawn),-2.01
10,Cl.c1ccc2c(N3CCOCC3)c3c(nc2c1)CCC3,-35.2
11,N/C(Cc1ccc(Cl)cc1)=N\OC(=O)Cc1ccc([N+](=O)[O-])cc1,-4.32
12,Cc1ccc2nsnc2c1NC(=O)c1ccc([N+](=O)[O-])o1,13.1
13,Cc1cc(F)ccc1S(=O)(=O)NCC(c1cccnc1)N1CCc2ccccc21 (stereo not drawn),-1.61
14,COc1ccc(-c2cc(C)no2)cc1S(=O)(=O)N1CCN(C(=O)c2ccco2)CC1,-6.28
15,CC(=O)COc1ccc2c(-c3cccc([N+](=O)[O-])c3)cc(=O)oc2c1,-25.9
16,O=C(NCCc1ccccc1)c1ccccc1Cl,3.33
17,COc1ccccc1N1CCN(C/C(C)=C/c2ccccc2)CC1,-63.4
18,CCn1c(SCc2ccc(F)cc2)nnc1-c1nn(-c2ccccc2)ccc1=O,-35.1
19,Fc1ccc(Cn2nnnc2CN2CCN(C3CCCCC3)CC2)cc1,-45.4
20,S=C(Nc1ccc(Cl)cc1)NC1CC2CCCC(C1)N2C1CCCC1 (stereo not drawn),-55.5
21,Cc1c(Cl)cccc1NC(=S)N1CC2CC(C1)c1cccc(=O)n1C2 (stereo not drawn),-4.67
22,CCOc1ccc(OCCC(=O)OCC(=O)NCc2ccc(Cl)cc2)cc1,8.85
23,CCOCCCN(C(=O)c1snc(C(N)=O)c1N)C(C(=O)NC1CCCC1)c1ccc(F)cc1 (stereo not drawn),-12

row,SMILES,"hERG current change (%, negative = inhibition) at 10uM [%]"
1,NC(=O)c1cc(S(=O)(=O)N2CCN(c3cccc(Cl)c3)CC2)cs1,28.1
2,Cc1nc(Cc2nnc(SCC(=O)N3CCN(c4ccc(F)cc4)CC3)o2)cs1,-50.9
3,CCOc1ccccc1CN1CCN(Cc2c[nH]c3ccccc23)CC1CCO (stereo not drawn),-6.71
4,CC(C)c1cccc(C(C)C)c1NC(=S)Nc1cccc(Cl)c1,5.01
5,COc1ccc([N+](=O)[O-])cc1NC(=O)CCCOc1ccccc1,21.6
6,C=CCOc1ccc2oc(=O)cc(C)c2c1,-1.62
7,CCOC(=O)N1CCN(C(=O)C2CCN(c3nnc(-n4cccc4)s3)CC2)CC1,-57.1
8,Cc1cc(NC(=O)c2cccc(S(=O)(=O)N3c4ccccc4CC3C)c2)no1 (stereo not drawn),-7.3
9,CCOc1ccccc1NC(=O)CSc1nnc(Cn2c(=O)sc3ccccc32)n1C,-61.9
10,Cc1ccc(N(Cc2ccccc2)C(=O)c2cccc(S(=O)(=O)N3CCN(C)CC3)c2)cc1,-52.7
11,C#CCOCCOCCOCCNc1nc(N2CCN(C(=O)Cn3cc(CCO)nn3)CC2)nc(N2CCN(C(=O)[C@H]([C@@H](C)O)n3cc(CCCC[NH3+])nn3)CC2)n1.[Cl-],12.3
12,CSc1ncc(CN2CCc3c([nH]c4ccccc34)C2c2cccc(O)c2)cn1 (stereo not drawn),-22.9
13,COc1cccc2sc(N(CCCN(C)C)C(=O)c3ccc(S(=O)(=O)N4CCCc5ccccc54)cc3)nc12.Cl,-68.3
14,Cc1nc2ccccn2c1C(=O)CSc1ccc(Cl)cc1Cl,-4.24
15,O=S1(=O)N=C(N/N=C/c2ccco2)c2ccccc21,13.1
16,O=C(O)C1=CC2c3ccccc3C1c1ccccc12,17.4
17,COCCn1c(SCCN2CCOCC2)nc2c1c(=O)[nH]c(=O)n2C,14.2
18,CN(C)CCCN(C(=O)C1COc2ccccc2O1)c1nc2cc3c(cc2s1)OCO3.Cl (stereo not drawn),-64.4
19,O=C(COc1ccc(-n2cnnn2)cc1)Nc1cccc(Cl)c1Cl,16.8
20,COc1ccc2c(=O)c3c(=O)n(Cc4ccco4)c(-c4ccc(C)cc4)nc3oc2c1,-53.3
21,Cc1ccc(S(=O)(=O)N2CCN(C(=O)c3ccc(-n4cncn4)c([N+](=O)[O-])c3)CC2)cc1,-52.5
22,COc1ccc(S(=O)(=O)NC(C)C(=O)O)cc1 (stereo not drawn),1.62
23,Cc1cccc(NC(=O)C2CCN(C(=O)[C@@H]3Cc4ccccc4CN3)CC2)c1,-67.2

row,SMILES,"hERG current change (%, negative = inhibition) at 10uM [%]"
1,CC(C)c1ccc(N(CC(=O)NCC2CCCO2)C(=O)Cn2nnc(-c3cccs3)n2)cc1 (stereo not drawn),-42.5
2,Cc1nc(-c2ccc(NC(=O)c3ccc(Br)o3)cc2)cs1,4.44
3,Cc1ccc(N2C(=O)CC(NCc3ccc4c(c3)OCO4)C2=O)cc1Cl (stereo not drawn),-54.8
4,CCOC(=O)C1(Cc2ccccc2Cl)CCN(C(=O)CCn2ccnc2C)CC1,-52.6
5,CCC1CCCCN1C(=O)CSc1nc(C)cc(C)n1 (stereo not drawn),-12.8
6,CCN(CC)S(=O)(=O)c1ccc(C(=O)OCC(=O)NCCN2C(=O)CSC2=O)cc1,-14.4
7,COc1cccc(OC)c1C(=O)N1CCN(c2ccccn2)CC1,11
8,CC1(c2ccccc2)NC(=O)N(CC(=O)Nc2cc3c(cc2Br)OCCO3)C1=O (stereo not drawn),-8.6
9,c1ccc(CCn2nnnc2CN2CCC(n3nnc4ccccc43)CC2)cc1,-36.4
10,CN(C)CCOc1nc(-c2ccccc2)nc2c1oc1ccccc12,-44.7
11,CCOC(=O)c1ccc(NC(=S)N(CCCN2CCCC(C)C2)Cc2cccs2)cc1 (stereo not drawn),-76.3
12,COc1ccc2[nH]c3c(c2c1)CCN1C(=O)N([C@@H](C)C(=O)NCc2ccco2)C(=O)[C@]31C,-53.8
13,CCOc1cc(S(=O)(=O)Nc2ccc(Cl)cn2)ccc1Cl,5.67
14,CCOCCCNCc1ccc(OC)c(OC)c1.O=C(O)C(=O)O,3.24
15,Fc1cccc(Cl)c1Cn1nnc(-c2ccc(N3CCOCC3)cc2)n1,8.99
16,CC(C)CNC(=O)CSc1n[nH]c(=O)n1CCc1ccccc1,22.1
17,OC(CNc1nc(-c2cccnc2)nc2ccccc12)c1ccccc1 (stereo not drawn),-36.4
18,CCCn1c(SCc2ccc(Cl)cc2)nc2c1c(=O)[nH]c(=O)n2C,0.36
19,O=C(c1ccc(-c2ccc([N+](=O)[O-])cc2)o1)N1CCCCCCC1,-22.7
20,O=C(Nc1cccnc1)c1cccc(S(=O)(=O)N2CCc3ccccc32)c1,11
21,O=C(NCCCN1CCOCC1)c1ccc(-c2ccc(Cl)cc2)o1,-55.1
